From PubChem BioAssay
gsp agonist: qHTS for Agonist of gsp, the Etiologic Mutation Responsible for Fibrous Dysplasia/McCune-Albright Syndrome: qHTS; gsp mutant cells, cAMP HTRF, 30 min; Potency, µM (series often up to 76.9 µM), for the others: at the highest dose activation (cAMP increase), usual class: activators; 340,000 tested, 0.13% active; AID 624287, 2012; active means well fitted activation curve with a large enough effect; inconclusive means small, poorly fitted or top-dose-only effect, or another doubt; inactive means no such curve, though single readings can be large or run the other way; cell line not stated here;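 further: phosphodiesterase inhibitor Ro 20-1724 added with compounds to block cAMP breakdown; nearly all actives have a fitted effect of over 60% in size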
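Cells stably selected in G418 were plated at 2000/well, grown 16-24 hr, then given compounds in DMSO with the PDE inhibitor […] (300 uM solution added) for 30 min at 37C; cAMP was read by HTRF.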
12-LOX inh: Primary qHTS assay for inhibitors of human arachidonate 12S-lipoxygenase (ALOX12): Round 2; Polyunsaturated fatty acid lipoxygenase ALOX12 (Homo sapiens), P18054; 580,000 tested, 1.1% active; AID 1671190, 2021; purified 12hLO, xylenol orange hydroperoxide absorbance; Potency, µM (series often up to 108 µM), without a hit: at the top dose activity change, negative = inhibition, hits mostly inhibitors; further: on the % scale 0 is the no-effect control and ±100 the full control effect
Target sequence (P18054 whole entry, looked up): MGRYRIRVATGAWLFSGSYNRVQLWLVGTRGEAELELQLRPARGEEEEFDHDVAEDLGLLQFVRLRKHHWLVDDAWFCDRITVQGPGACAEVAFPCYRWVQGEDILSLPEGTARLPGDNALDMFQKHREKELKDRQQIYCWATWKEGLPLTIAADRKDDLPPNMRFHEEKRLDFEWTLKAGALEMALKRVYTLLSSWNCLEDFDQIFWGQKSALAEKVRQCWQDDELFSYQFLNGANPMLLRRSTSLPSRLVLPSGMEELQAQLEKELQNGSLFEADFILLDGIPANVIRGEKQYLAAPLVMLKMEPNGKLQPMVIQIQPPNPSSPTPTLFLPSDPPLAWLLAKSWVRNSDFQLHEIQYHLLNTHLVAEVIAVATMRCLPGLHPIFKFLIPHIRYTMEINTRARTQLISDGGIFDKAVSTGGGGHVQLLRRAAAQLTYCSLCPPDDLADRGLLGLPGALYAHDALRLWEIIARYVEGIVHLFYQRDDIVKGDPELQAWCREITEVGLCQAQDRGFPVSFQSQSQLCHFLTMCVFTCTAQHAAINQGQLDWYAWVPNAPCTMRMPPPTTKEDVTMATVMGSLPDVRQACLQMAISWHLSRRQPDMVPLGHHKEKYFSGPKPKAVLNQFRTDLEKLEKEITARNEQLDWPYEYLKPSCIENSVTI
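Hydroperoxide product was detected by ferrous iron/xylenol orange as the 573 to 405 nm absorbance ratio. Arachidonic acid at 40 uM (final) was turned over for 30 min at room temperature by 150 nM human 12hLO, pH 7.0 Hepes buffer, after 15 min compound preincubation.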
FUS yeast rescue: qHTS for Suppressors of FUS Proteinopathy: Primary screen using FUS-linked yeast assay; S. cerevisiae FUS-expressing, growth rescue, OD600, 24 h; Potency, µM (doses to about 76.6 µM), most hits filed as activators; 390,000 tested, 0.24% active;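 further: plate controls were DMSO vehicle for no effect and reference control for full effect; nearly all actives have a fitted effect of over 55% in size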
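Toxicity suppression screen in FUS-yeast. Cells induced with 2% galactose, starting OD 0.005, treated 24hr at 30C with compounds at multiple final concentrations; growth by OD600.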
gsp antag: qHTS for Antagonists of gsp, the Etiologic Mutation Responsible for Fibrous Dysplasia/McCune-Albright Syndrome: qHTS. gsp-mutant cells, cAMP HTRF, 30 min. Potency, µM (series often up to 76.9 µM), without a hit: at the highest dose activity change, negative = inhibition, usual class: inhibitors. 340,000 tested, 0.4% active. AID 624288, 2012; calls by dose curve; cell line not stated here;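 further: intracellular cAMP measured with PDE inhibitor Ro 20-1724 present during compound exposure; on the % scale 0 is the no-effect control and ±100 the full control effect; nearly all actives have a fitted effect of over 65% in size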
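Cells, 2000/well, grown 16–24 h in DMEM 10% FBS with 0.5 mg/ml G418, then compounds plus […] (300 uM addition stock), 30 min at 37C. cAMP read by HTRF (cAMP-d2 and anti-cAMP antibody-K in lysis buffer) after 30 min RT.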
Mito fusion act: qHTS Assay for Small Molecule Inhibitors of Mitochondrial Division or Activators of Mitochondrial Fusion; S. cerevisiae fusion-defective mutant growth rescue, CellTiterGlo 48 h; Potency, µM (doses to about 46.1 µM), for inactives: at the top dose growth rescue (activation), hits mostly activators; 320,000 tested, 0.23% active; further: % of control where 0% means no effect; nearly all actives have a fitted effect of over 45% in size
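Compounds are tested for their ability to restore growth of mitochondrial fusion-defective yeast strains at non-permissive 37C in YPEG medium over 48 hours. Viability is quantified by luciferase luminescence.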
* = called active by the depositor; i = inactive; ? = inconclusive; . = no result shown; [ ] = dose if it differs, or a comment. A selection: hits, their analogues and other compounds. The true share with any hit is near 1.6%. Unless noted, the call rests on the fitted dose curve; in most records, active means well fitted curve in the direction sought with a large enough effect; inconclusive means small, poorly fitted or top-dose-only effect, or another doubt; inactive means no such curve, though single readings can be large; an effect the other way counts as inactive or inconclusive. Potency means the concentration at half of the fitted maximal effect.

SMILES	gsp agonist	12-LOX inh	FUS yeast rescue	gsp antag	Mito fusion act
CC(=O)C1=C(O)C(=O)N(CCCCCC(=O)O)C1c1ccc(N(C)C)cc1 (configuration not stated)	-14%	?	?	-10%	-2%
CCOC(=O)C1(CCCc2ccccc2)CCN(C(=O)[C@@H]2C[C@@H](C)NC(=S)N2)CC1	8%[15.4 µM]	45µM*	i	-9%	-2%
COc1ccccc1N(C)C(=O)C1CCN(c2nc3ccccc3o2)CC1	.	-4%	.	.	.
Cc1ccc(-c2nc(CN3CCN(C(=O)C4CCCO4)CC3)co2)c(C)c1 (configuration not stated)	.	6%	.	.	.
O=C(NCCN1CCC(n2c(=O)[nH]c3ccccc32)CC1)c1ccc(F)cc1Cl	.	1.1µM*	i	.	.
COC(=O)CNC(=O)CSc1ccccn1	1%	?	i	7%	0%
Cc1ccc(/C=C/C(=O)OC(C)C(=O)c2ccc3c(c2)CCC3)cc1 (configuration not stated)	.	37%	.	.	.
CCc1cc(-c2n[nH]c(=S)n2-c2cccc(C)c2)cs1	14%	32µM*	i	-13%	?
O=C(c1ccccc1)c1cc(Cl)ccc1N1C(=O)C=CC1=O	0%	7.9µM*	i	16%	-3%
COc1ccccc1CNc1nc(-c2ccccc2)cs1	.	14µM*	.	.	.
Cc1cc(C)n(-c2nc3cc(Cl)ccc3nc2NCc2cccnc2)n1	.	-3%	.	.	.
CCCC(C(=O)NC(C)C)c1ccccc1 (configuration not stated)	.	9%	.	.	.
Fc1ccc(NC(=S)NCCC(c2ccccc2)c2ccccc2)cc1Cl	.	25µM*	.	.	.
CC(=O)C1=C(C)NC(SCC(=O)c2ccccc2)=C(C#N)C1CC(C)C (configuration not stated)	?	7.9µM*	i	5%	11%
Cc1nc2cc(-c3ccccc3)ccc2s1	.	-3%	.	.	.
COc1ccc2c(c1)CC/C(=C\c1ccc(Br)o1)C2=O	.	22µM*	.	.	.
O=C(CCSC1=NCCCN1)c1ccc(F)cc1	?	45µM*	.	-2%	.
COc1cccc(CN2CC(C(=O)NCc3cccc(N4CCCC4)c3)CCC2=O)c1 (configuration not stated)	-44%	-17%	i	3.2µM*	-3%
Cc1ccc(NC(=O)CSC2=C(C#N)C(c3ccco3)CC(=O)N2)cc1 (configuration not stated)	29%	?	i	0%	1%
Cc1ccc(NCc2ccccc2C#N)c(F)c1	.	-46%	.	.	.
COc1ccc(-c2cc3ccc(OC(C)=O)cc3oc2=O)cc1OC	.	-11%	.	.	.
CCOc1ccc(CNC(=S)N/N=C/c2ccc(OC)c(OC)c2)cc1	5%	14µM*	.	25%	-4%
Cc1ccc2cccc(NC(=O)COc3ccccc3C)c2n1	.	18%	.	.	.
CC(CCN1CCC(CN2C(=O)C(=O)NC[C@@H]2Cc2ccccc2)CC1)c1ccccc1 (some centres not stated)	.	40µM*	i	7%	.
Cc1cccc(C(=O)NC(=S)Nc2ccccc2C(F)(F)F)c1	10%	16µM*	.	-5%	-9%
SMILES	gsp agonist	12-LOX inh	FUS yeast rescue	gsp antag	Mito fusion act
Cc1ccc(COC(=O)c2ccccc2Sc2ccccc2C#N)cc1	.	-15%	.	.	.
Cc1ccc(NC(=O)CNc2ccc(Cl)c(Cl)c2)cc1S(=O)(=O)N(C)C	-33%	-20%	.	40µM*	14%
CCCCCCCCCCCC(C)=O	.	1%[176 µM]	.	.	.
O=C(CN1C(=O)S/C(=C\c2cc(Cl)c(O)c(Cl)c2)C1=O)Nc1ccccc1	-32%	-2%	i	40µM*	5%
O=C(CSCC(=O)N1CCOCC1)Nc1nc(-c2ccccc2)cs1	?	-7%	i	-15%	-1%
Cc1cccc(/C=N/Nc2ccc(Cl)c(Cl)c2)c1	.	5.6µM*	.	.	.
COc1cccc(-c2nccc(-n3ccnc3)n2)c1	.	-14%	.	.	.
CCOC(=O)N/N=C/c1ccc(OCCSc2ccc(Cl)cc2)c(OC)c1	-10%[15.4 µM]	-2%	i	-26%	-4%
CCC(N)(CC)c1cn(CC2CCCN(S(C)(=O)=O)C2)nn1 (configuration not stated)	.	20µM*	.	.	.
CCOC1CCCc2oc(-c3ccc(OC)cc3)c(C(=O)NCCCCO)c21 (configuration not stated)	.	13µM*	i	.	.
O=C(NNC(=S)NC(=O)c1ccccc1[N+](=O)[O-])c1ccccc1Cl	-84%	?	i	0%	-5%
COc1cccc(/C=C(/C#N)C(=O)c2c(Cl)cccc2Cl)c1OC	.	20µM*	.	.	.
C/C(O)=C(/C#N)c1nc2ccccc2[nH]1	3%	19%	i	-3%	-6%
CC(/C=N/n1c(-c2ccc(C)cc2)n[nH]c1=S)=C\c1ccco1	-13%	?	.	-11%	8%
CSc1cccc(NC(=O)Cn2c3c(c(=O)n2-c2ccccc2)Cc2ccccc2O3)c1	.	0%	.	.	.
Cc1c(Cl)cccc1NC(=S)NCCC(c1ccccc1)c1ccccc1	-2%	25µM*	i	?	20%
O=C(N/N=C/c1cccs1)c1ccccc1Br	.	-19%	.	.	.
Cc1cccc(OCc2n[nH]c(=S)n2-c2ccccc2)c1	14%	35µM*	i	-18%	3%
Cn1c(=O)c2c(nc(SCCN3CCOCC3)n2C)n(C)c1=O	8.9µM*	-53%	i	3%	3%
Cc1ccc2[nH]nc(C(=O)N3CCCC(C(=O)c4ccc(Cl)cc4)C3)c2c1 (configuration not stated)	-13%[15.4 µM]	-19%	i	14µM*	10%
COc1ccc(NC(=O)/C=C\C(=O)N(c2ccc(C(C)C)cc2)C(C(=O)NCc2ccco2)c2ccc(C)cc2)cc1 (configuration not stated)	.	-22%	4.5µM*	.	.
CCCc1ccc(-c2cc(C(=O)Nc3nncs3)c3ccccc3n2)cc1	.	5%	.	.	.
N#Cc1c(N)n[nH]c1CCCNC(=O)c1ccccc1-c1ncc(-c2ccccc2)o1	.	35%	.	.	.
c1ccc2sc(Nc3nc4cc5c(cc4s3)OCO5)nc2c1	0%	-1%	i	3%	14µM*
CC1(C)CC2(CC(c3ccccc3)c3ccc(O)cc3O2)NC(=S)N1 (configuration not stated)	0%[15.4 µM]	?	i	9%	-3%
C[C@H]1CN([C@@H](C)CO)C(=O)c2cc(Br)cnc2O[C@H]1CN(C)C(=O)c1cccnc1	32µM*	2%	i	.	.
CNC(=O)CCn1ncc2cc(OC3CCc4cccc(-c5ccc(F)cc5)c43)ccc21 (configuration not stated)	.	-17%[176 µM]	.	.	.
NC(=S)c1cc2ccc(O)cc2oc1=O	2.5µM*	?	.	-2%	5%
O=C(Nc1cccc(OC2CCCC2)c1)c1ccncc1	.	10%	.	.	.
COCCn1c(Cc2ccccc2)nnc1SCc1cc2ccccc2nc1Cl	.	-20%	.	.	.
